The list is not random: actives were taken first. Their share in the collection is about 2.4%.
M1 ag parental: counter-screen for M1 agonists: effect in parental CHO-K1 cells; Fluo-8 calcium fluorescence; scaled to maximal ATP response, vehicle zero; activation, % at 3 µM; 360,000 tested, 0.48% active; in the data active = activation above about 15%;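 also: untransfected CHO-K1 host cells lacking M1 receptor as counterscreen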
M1 antag: human M1 muscarinic receptor antagonists, primary screen, CHO-K1 cells, Fluo-8 calcium fluorescence, 1536-well | inhibition, % at 3 µM | 360,000 tested, 1.3% active | Muscarinic acetylcholine receptor M1 (Homo sapiens), P11229 | CHO-K1 hM1, ACh EC80 antagonist;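 active = percent inhibition above its own plate's cutoff, namely the mean of that plate's compound wells plus 3 SD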;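 also: peak over basal fluorescence ratio during 140 s after agonist addition; 0% = ACh EC80 plus DMSO and 100% = DMSO alone without agonist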
Target sequence (P11229 whole entry, looked up): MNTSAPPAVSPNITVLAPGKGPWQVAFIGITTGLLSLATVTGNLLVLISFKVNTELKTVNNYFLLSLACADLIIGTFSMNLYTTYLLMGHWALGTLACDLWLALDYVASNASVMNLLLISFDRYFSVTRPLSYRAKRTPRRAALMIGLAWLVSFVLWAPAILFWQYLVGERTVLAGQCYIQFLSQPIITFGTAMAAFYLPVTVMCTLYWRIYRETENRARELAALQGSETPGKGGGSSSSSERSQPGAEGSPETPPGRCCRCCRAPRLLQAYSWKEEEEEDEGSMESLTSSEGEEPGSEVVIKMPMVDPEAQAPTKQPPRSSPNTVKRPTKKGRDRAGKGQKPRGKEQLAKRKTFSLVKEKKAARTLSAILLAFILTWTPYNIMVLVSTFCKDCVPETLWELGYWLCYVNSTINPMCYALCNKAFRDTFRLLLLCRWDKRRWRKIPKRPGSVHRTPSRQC
CHRM1 PAM: human M1 muscarinic receptor positive allosteric modulators, primary screen, CHO-K1 cells, Fluo-8 calcium fluorescence, 1536-well. AID 588819, 2011. activation, % at 3 µM. CHO-K1 hM1, ACh EC20; 0% = ACh EC20, 100% = maximal ACh. 360,000 tested, 0.088% active; in the data active = activation above about 19%, passing the limit was not always enough
M1 PAM parental: nonselective calcium activators in parental CHO-K1 cells, primary screen, counter-screen for M1 PAM project, cell-based, Fluo-8 calcium fluorescence, full deck, 1536-well; AID 602247, 2012; 360,000 tested, 0.02% active; activation, % at 3 µM; ATP EC20; 0% at ATP EC20, 100% at ATP max;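 active = activation above the run cutoff, the mean activation of all test compounds plus 3 SD, cut at about 40% in these data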;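 also: peak over basal fluorescence ratio in a 140 s read after ATP addition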
CHRM1 agonist: human M1 muscarinic receptor agonists, primary screen, Fluo-8 calcium fluorescence, CHO-K1 cells, HTS. activation, % at 3 µM. 360,000 tested, 0.33% active. AID 588814, 2011. Muscarinic acetylcholine receptor M1 (Homo sapiens), P11229. CHO-K1 hM1, agonist mode; 0% DMSO, 100% acetylcholine EC100;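 active = activation above the run's mean compound activation plus 3 SD, cut at about 16% in these data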;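 also: peak over basal fluorescence ratio within a 140 s kinetic read after compound addition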
CHO-K1 Ca antag: nonselective inhibitor or artifact in parental CHO-K1 cells | ATP-induced calcium, Fluo-8 fluorescence | inhibition, % at 3 µM | 360,000 tested, 0.6% active | AID 602250;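 active = inhibition above a per-plate cutoff, the plate's mean sample inhibition plus 3 SD, cut at about 24% in these data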;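 also: 0% = DMSO plus EC80 ATP and 100% = DMSO alone without ATP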
Starred values were filed as active, the others as inactive.

SMILES	M1 ag parental	M1 antag	CHRM1 PAM	M1 PAM parental	CHRM1 agonist	CHO-K1 Ca antag
CC(=O)N(Cc1cccnc1)c1cccc(-c2nc3ccccc3s2)c1	11.0	3.5	-1.5	-8.2	-1.1	8.6
COC(=O)CCC(=O)OC1(C)C(=O)C2=CN(Cc3ccc4c(c3)OCO4)C(c3ccc(OC)cc3)=CC2=C(Br)C1=O (configuration not stated)	-0.6	11.0	4.2	-23.4	1.9	6.5
O=C(Nc1cccc(C(=O)NC2CC2)c1)c1ccc(Cl)c(S(=O)(=O)N2CCOCC2)c1	3.1	12.9	-7.0	-8.8	-2.8	-4.2
CC(OC(=O)CNC(=O)c1ccc2ccccc2c1)C(=O)NC1CCCCC1C (configuration not stated)	17.6*	-9.3	4.5	16.1	1.3	7.5
COc1cc([N+](=O)[O-])cc(/C=C2/SC(=S)N(Cc3ccccc3)C2=O)c1O	36.8*	51.2*	-14.0	-5.7	38.1*	40.3*
CCN(CC(=O)Nc1ccc2c(c1)OCCO2)C(=O)/C=C/c1cccc(OC)c1OC	5.8	-20.2	26.6*	20.1	17.3*	-11.5
CC(C)[C@H](NS(=O)(=O)c1cccc(C(F)(F)F)c1)C(=O)OCC(N)=O	0.1	-11.7	9.3	17.7	-2.1	-18.1
CCCCSc1nc(N)c(NC(=O)c2ccco2)c(=O)[nH]1	0.2	-12.0	7.4	17.7	-3.4	-8.6
Cc1ccc(NC(=O)CSc2nn(-c3ccccc3)c(=S)s2)cc1S(=O)(=O)N(C)C	12.7	24.8*	-12.0	-4.9	-1.4	29.4*
COC(=O)c1ccc(OC)c(CSc2nnc(COc3ccc(Cl)cc3)o2)c1	-0.3	7.0	2.8	-6.3	-2.2	24.0*
COc1ccccc1N(CC(=O)NCC1CCCO1)C(=O)CCC(=O)Nc1cc(C)on1 (configuration not stated)	0.9	-14.5	16.9	15.9	-3.0	-8.5
CCN(CC)c1ccc(/C=N/n2c(-c3ccccc3Br)n[nH]c2=S)cc1	2.6	81.1*	-25.7	-21.5	-7.4	15.8
Cn1c(=O)c(N)c2c3c(c(Br)ccc31)C(=O)c1ccccc1-2	31.7*	12.7	-2.1	13.6	16.2*	0.8
CC(=O)c1ccc(N2CCN(c3ccccc3O)CC2)c([N+](=O)[O-])c1	19.0*	37.0*	-25.0	-6.9	0.1	13.6
CCC(C(=O)NC1CCCCC1)n1c(SCc2cccc(F)c2)nc2ccncc21 (configuration not stated)	1.6	45.4*	-29.9	15.0	-10.7	-9.4
CCN(CC)c1ccc(C2C(C(=O)OCCOC)=C(C)NC3=C2C(=O)CCC3)cc1 (configuration not stated)	0.1	23.6	-17.8	22.6	-8.7	-9.7
COc1nc(NCCc2ccc(OC)c(OC)c2)nc(NC(C)(C)CO)n1	1.6	-2.9	6.2	16.7	-3.5	-3.6
Nc1cc(=O)[nH]c(=S)n1-c1ccccc1	0.4	-2.0	10.5	-6.9	0.9	31.9*
O=C(Nc1ccccc1)NC1CCCCCCC1	1.7	-5.9	5.7	5.2	-2.5	10.7
C[N+]1(CC(O)c2ccccc2)CCCCCC1 (configuration not stated)	0.5	2.8	-8.7	0.4	-9.2	-6.1
CC(=O)Nc1cccc(NC(=O)CSc2ncc(-c3ccc(Cl)cc3)n2Cc2ccco2)c1	7.6	26.3*	-18.5	0.6	5.9	11.7
O=C(/C=C1\NC2(CCCC2)Cc2ccccc21)C(=O)N/N=C/c1ccccc1O	-0.1	-11.4	7.8	8.3	-3.8	0.6
COC(=O)C1=C(C)N(c2cccc(C(C)=O)c2)C(=O)C1	0.1	7.1	-1.5	-6.1	-5.0	8.8
CCCn1c(-c2cccnc2Cl)nc2cc(Cl)c(Cl)cc21	0.5	0.2	-4.2	14.1	-5.4	-7.8
CCN(CC)S(=O)(=O)c1cccc(C(=O)N/N=C/c2ccc(OC)c(O)c2)c1	1.1	1.7	8.0	-14.4	1.6	26.6*
SMILES	M1 ag parental	M1 antag	CHRM1 PAM	M1 PAM parental	CHRM1 agonist	CHO-K1 Ca antag
CCn1c(COc2ccccc2C)nnc1SCC(=O)Nc1cc(C)on1	-0.1	-10.2	12.4	12.5	5.3	-17.6
Cn1nccc1-c1coc2c(C(=O)N3CCOCC3)cccc12	0.0	-7.9	5.9	3.9	2.3	-9.7
CCOC(=O)C1CCCN(S(=O)(=O)c2ccc(NC(C)=O)cc2)C1 (configuration not stated)	4.3	0.0	6.8	-0.2	-4.2	-9.3
CCN(CC)CCOC(=O)C1(c2ccccc2)CCCC1	2.7	99.8*	-23.9	16.5	-9.1	-6.7
CCOC(=O)C1(CCCc2ccccc2)CCN(C(=O)CSC)CC1	1.7	-9.9	2.6	3.5	-2.2	-13.5
Cc1ccc(C(=O)NCCNc2ncc(C(F)(F)F)cc2Cl)cc1[N+](=O)[O-]	1.5	46.0*	-32.4	-1.9	-11.5	-3.1
COc1ccc(CCNC(=O)Nc2cccc([N+](=O)[O-])c2)cc1	15.5*	6.9	-9.0	1.1	3.8	-11.4
COc1ccc(Cl)cc1C(=O)NCCN(C)C	-0.1	1.4	5.2	-0.4	-2.1	-6.5
Cc1ccc(C(C(=O)NCc2ccc(F)cc2)N(CCCO)C(=O)C2COc3ccccc3O2)o1 (configuration not stated)	19.4*	8.6	-11.3	-5.5	-2.8	18.1
C=CCn1cccc(C(=O)Nc2ccc(OC)c(OC)c2)c1=O	15.5*	0.0	0.5	1.4	-3.1	4.8
CCOc1ccccc1OCCCC(=O)N1CCN(S(=O)(=O)c2cc(F)ccc2F)CC1	-0.2	12.4	-1.6	-18.2	-4.3	28.4*
COc1ccc(CNC(=O)C(c2ccc(C)cc2)N(Cc2cccs2)C(=O)c2ccc3c(c2)OCCO3)cc1 (configuration not stated)	6.6	18.0	-12.3	-4.5	3.1	4.8
Cc1cc(/C=C2\NC(=S)N(C)C2=O)ccc1N1CCCC1	75.7*	59.2*	-30.3	-17.6	54.8*	60.0*
CCc1ccc(NC(=O)c2nc(S(=O)(=O)Cc3ccccc3)ncc2Cl)cc1	0.8	30.9	-12.0	-15.7	-5.1	30.2*
COc1ccc(N2CCN(c3nc(C)c(C)c(=O)[nH]3)CC2)cc1	-0.5	-4.0	2.5	-22.6	0.3	16.3
COC(=O)c1[nH]c2ccccc2c1NC(=O)CN1CCN(c2cccc(OC)c2)C(C)C1 (configuration not stated)	1.7	9.4	-2.3	-6.8	-2.6	28.1*
CCc1ccccc1NC(=O)N[C@H](C(=O)O)C(C)CC (some centres not stated)	0.2	-6.2	10.1	12.6	-2.7	-0.9
Cc1nn(CC(=O)Nc2ccc3c(c2)nc(CCN2CCCCC2)n3C)c(=O)c2ccccc12	0.3	40.4*	-21.4	15.3	-6.8	-5.3
CCc1nc2ccc(C(=O)NCCN3CCNC3=O)cn2c1N(C)CCC(C)C	0.9	-16.7	4.6	13.2	-7.0	-5.0
CCOc1nc(Nc2ccc(Cl)cc2)nc(OCC)n1	0.2	-0.8	-2.1	4.5	-8.6	-10.7

Assay outcomes from PubChem BioAssay.
